Test results published in PubChem BioAssay AID1852 (Sanford-Burnham Center for Chemical Genomics, 2009).
The campaign covered roughly 2,500 compounds. About 1,100 (44%) were called active.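 Rule for the calls: active = inhibition above 50% at 4 µM in the single-point screen; inactive = inhibition of 50% or less.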 So high a share suggests a set chosen from earlier hits. The list shows a part of the results.

test: blockers of TNF-a NF-kB luciferase induction – cell-based, HEK293T NF-kB-Luc, luminescence, selectivity assay for NOD1/NOD2 signaling inhibitor project, primary screen (AID 1852); conditions: TNF-a induced, 14 h, at 4 µM, stronger effect = higher value

SMILES | inhibition
CC1CCN(Cc2c(C(=O)N/N=C/c3cc(Br)ccc3O)nnn2-c2nonc2N)CC1 | 95.1% (active)
O=C(OCn1ncc(Br)c(Br)c1=O)c1ccc(F)cc1 | 86.5% (active)
Cc1ccc(O)c(N=Cc2cc(Cc3ccccc3)cc([N+](=O)[O-])c2O)c1 | -1.6% (inactive)
Cc1cc(C(=O)CSc2nnc(-c3ccco3)o2)c(C)n1-c1ccc2c(c1)OCCO2 | 10.1% (inactive)
Cc1ccc(C(=O)NC(=C(Cl)Cl)S(=O)(=O)c2ccccc2)cc1 | 97.7% (active)
COc1cc(/C=C2/C(=O)NN(c3cccc(Cl)c3)C2=O)cc(OC)c1O | 99.4% (active)
O=C1/C(=C/c2ccncc2)CCC/C1=C\c1ccncc1 | 89.9% (active)
COc1ccc2cc3c(N)nn(C(=O)c4cccc(F)c4)c3nc2c1 | 79.2% (active)
O=C(NCC1CCN(Cc2ccc(Cl)cc2)CC1)C1CCCN(c2ncnc3c2nc2n3CCCCC2)C1 (centres undefined) | 57.9% (active)
Cc1cc(/C=N/n2cnnc2)c(C)n1-c1ccc(OCc2ccc(Cl)cc2Cl)cc1 | 71.9% (active)
C=CCn1c(O)c(N=NC(=S)Nc2cccc(OC)c2)c2ccccc21 | 12% (inactive)
N/C(=N\OC(=O)c1cccc2ccccc12)c1ccc(Br)cc1 | -0.8% (inactive)
CC(=O)c1ccc(N2CCN(S(=O)(=O)c3ccc4c(c3)CC(C)N4C(C)=O)CC2)cc1 (centres undefined) | 47.2% (inactive)
N#CC1=C(N)N2C(=C(C#N)C1c1cccc(Br)c1)Nc1ccccc12 (centres undefined) | 89.3% (active)
CCN1/C(=C/c2sc(-c3ccccc3C)c[n+]2C)Sc2ccccc21 | 95.5% (active)
Cc1ccc(C(=O)Nc2sc(C)c(-c3ccccc3)c2C(N)=O)cc1[N+](=O)[O-] | -277% (inactive)
N=C1SC(c2ccccc2)C(=O)N1c1ncc(Cc2ccccc2Cl)s1 (centres undefined) | 106% (active)
COc1cc(/C=C2\COC/C(=C\c3cc(OC)c(OC)c(OC)c3)C2=O)cc(OC)c1OC | 106% (active)
COc1ccc(C(C)=O)cc1Cn1c(=O)cc(C)[nH]c1=O | 40.6% (inactive)
COc1ccc(Nc2nc(N)nc(CCl)n2)cc1 | 23.2% (inactive)
COc1ccc(/C=C2/SC(=S)N(CCC(=O)O)C2=O)cc1 | 36% (inactive)
COc1cccc(C(C)NC(=O)Nc2ccccc2Cl)c1 (centres undefined) | 37.3% (inactive)

SMILES | inhibition
O=C(CCl)Nc1cc(SCC(O)CO)cc([N+](=O)[O-])c1 (centres undefined) | 96.6% (active)
CC(C)(C)OC(=O)NCC(=O)Oc1cc2oc(=O)cc(-c3ccccc3)c2cc1Cl | 58% (active)
CCn1c(SCC(=O)N2CCC(C)CC2)nc2c(c1=O)SCC2 | 1.5% (inactive)
C/C(Cl)=C\Cn1c(O)c(N=NC(N)=S)c2ccccc21 | 35.2% (inactive)
COc1ccc2cc3c(N)nn(C(=O)C4CCC(C(C)(C)C)CC4)c3nc2c1 (centres undefined) | 104% (active)
COc1cc(/C=C(/C(=O)c2cccs2)c2nc3ccccc3[nH]2)ccc1O | 31.5% (inactive)
O=C(Cn1nc([N+](=O)[O-])nc1Br)NC(c1ccccc1)c1ccccc1 | -0.7% (inactive)
C=CCn1c(O)c(N=NC(=S)Nc2cccc(C)c2)c2ccccc21 | 8.8% (inactive)
CCCCCCc1cc2cc(-c3nnc(-c4ccccc4O)o3)c(=O)oc2cc1O | 22.1% (inactive)
O=C(Nc1nc(-c2cc(F)ccc2F)cs1)c1ccccn1 | 91.2% (active)
O=C(c1cnc(N2CCN(c3ccccn3)CC2)c2ccccc12)N1CCN(c2cccc(Cl)c2)CC1 | 53.2% (active)
Nc1cc2ccncc2c2ccccc12 | 90.8% (active)
Cc1ccc(S(=O)(=O)Nc2cc(C(C(=O)OC(C)C)C(=O)C(F)(F)F)c(O)c3ccccc23)c(C)c1 (centres undefined) | 72% (active)
O=C(COC(=O)c1ccccc1C(=O)c1ccc(Cl)c([N+](=O)[O-])c1)NC1CC1 | 73.1% (active)
O=C(Nc1nnc(S(=O)(=O)N2CCCCCC2)s1)c1ccc(Br)cc1 | -43.1% (inactive)
Cc1c(C(=O)N2CCN(c3ccc(F)cc3)CC2)sc2ncnc(N3CCN(c4ccccn4)CC3)c12 | 15.6% (inactive)
COc1ccc(N(CC(=O)Nc2cccc(N(C)S(C)(=O)=O)c2)S(=O)(=O)c2ccc(C)cc2)cc1 | 14.3% (inactive)
Cc1nc2ccc(NC(=O)c3cccc(S(=O)(=O)N(C)c4ccccc4)c3)cc2s1 | 53.4% (active)
Cc1nn(Cc2ccccc2)c(Cl)c1C(=O)OC(C)C#N (centres undefined) | 40.7% (inactive)
O=C(CCl)Nc1ccccc1C(=O)Nc1ccc2c(c1)OCO2 | 10.4% (inactive)
O=C1S/C(=C\c2ccc(O)c([N+](=O)[O-])c2)C(=O)N1Cc1cccc([N+](=O)[O-])c1 | 19.6% (inactive)
O=C(N/N=C/c1c(O)ccc2ccccc12)c1ccc(CO)nc1 | 96.6% (active)

SMILES | inhibition
COc1cc(-c2n[nH]c(=S)n2-c2ccc(C)cc2)cc(OC)c1OC | 2.4% (inactive)
O=C(CCC(=O)Nc1ccc(Br)cc1)N/N=C/c1ccccc1O | 49.3% (inactive)
CCN(c1ccccc1)S(=O)(=O)c1ccc(NC(=S)NC(=O)c2cccs2)cc1 | 43.4% (inactive)
Fc1ccc(NC(=S)N2CCCN(c3ccc(C(F)(F)F)cn3)CC2)c(F)c1 | 55.6% (active)
O=[N+]([O-])c1ccc(O)c(/C=N/Nc2nc3ccccc3[nH]2)c1 | 67.8% (active)
Cn1c(=O)c2c(nc(NCc3ccco3)n2C/C=C/c2ccccc2)n(C)c1=O | 78.2% (active)
O=C(Nc1sc2c(c1C(=O)O)CCCC2)c1ccc(F)cc1 | -13.9% (inactive)
CC(C)(C)C(=O)Nc1ccc(NC(=O)c2ccco2)nc1 | 98.2% (active)
CC1CCc2sc3ncnc(N4CCOCC4)c3c2C1 (centres undefined) | 29.3% (inactive)
N=C1SCC(=O)N1c1ncc(Cc2cccc(Cl)c2)s1 | 101% (active)
NC(=S)n1[nH]c(-c2ccc([N+](=O)[O-])cc2)c(N=Nc2ccc(Cl)cc2)c1=O | 88.7% (active)
Fc1ccc(Sc2nc(-c3ccccc3)nnc2C(F)(F)F)cc1 | 40.3% (inactive)
COC(=O)C1CCN(C(=O)C2CCN(C(=O)[C@@H](NS(=O)(=O)c3ccc(C)cc3)C(C)C)CC2)CC1 | 15.9% (inactive)
Oc1c(CN2CCN(c3ccccn3)CC2)cc(Cl)c2cccnc12 | 20.4% (inactive)
Cc1cc(C(=O)COc2cccnc2[N+](=O)[O-])c(C)n1-c1ccccc1F | 38.6% (inactive)
COc1ccc(N2CCN(C(=O)c3ccc(CNS(=O)(=O)c4ccc(C)cc4)cc3)CC2)cc1 | 35.1% (inactive)
O=C(c1[nH]ncc1-c1ccc(Cl)cc1)C1CO1 (centres undefined) | 12.8% (inactive)
Cc1noc(C)c1CSc1nc2ccccc2nc1NS(=O)(=O)c1ccc(Cl)cc1 | 102% (active)
COc1ccc(NC(=O)/C(Cl)=C(/Cl)S(=O)Cc2ccc(C)cc2)cn1 (centres undefined) | 105% (active)
CC(Nc1ncnc2sccc12)c1ccccc1 (centres undefined) | 35.1% (inactive)
